Measured values taken from PubChem BioAssay AID999 (SRMLSC, 2007).
The source made the active and inactive calls.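 How the source made its calls: active means viability at or below 21.59%, 3 SD under the median of tested compounds; inactive means the rest.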

test: viability loss in PTEN-deleted cells – cell-based, validation, diverse DP compound set (AID 999); details: HCT116 PTEN-null viability, CellTiter-Glo, 60 h; at 10 µM; stronger effect = lower value;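 further: 100% = median luminescence of untreated cell control wells and 0% = no signal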

Question: With `C=C(C)C1CC=C(C)C(O)C1` (stereo unspecified) as the compound, how does the viability read?
Answer: 89.2% (inactive)

Question: For `Cc1ccc(Cl)c(Nc2ccccc2C(=O)O)c1Cl`, which viability is on record?
Answer: 98.1% (inactive)

Question: With `CC(C)C[C@@H](NC(=O)[C@@H](O)[C@H](N)Cc1ccccc1)C(=O)O` as the compound, how does the viability read?
Answer: 94.5% (inactive)

Question: With `C=C(C)[C@H]1CC=C(CO)CC1` as the compound, how does the viability read?
Answer: 96% (inactive)

Question: With `COC(=O)CCc1c(C)[nH]c(C(=O)OCc2ccccc2)c1C` as the compound, how does the viability read?
Answer: 97.7% (inactive)

Question: With `CC1COC2=C1C(=O)C(=O)c1c2ccc2c1CCCC2(C)C` (stereo unspecified) as the compound, how does the viability read?
Answer: 17.8% (active)

Question: For `C[C@@H]1C(=O)O[C@@H]2CC34C5CC(C(C)(C)C)[C@]36C(O)C(=O)O[C@@H]6O[C@@]4(C(=O)O5)[C@@]12O` (stereo partly specified), which viability is on record?
Answer: 53.4% (inactive)

Question: For `CC[n+]1c(-c2ccccc2)c2cc(N)ccc2c2ccc(N)cc21`, which viability is on record?
Answer: 20.1% (active)

Question: For `COc1cc2c(c(OC)c1OC)-c1ccc(OC)c(=O)cc1[C@@H](NC(C)=O)CC2`, which viability is on record?
Answer: 32.5% (inactive)

Question: For `NCCNS(=O)(=O)c1cccc2c(Cl)cccc12`, which viability is on record?
Answer: 94.3% (inactive)

Question: Which viability does the source give for `Nc1nc2ncc(CNc3ccc(C(=O)NC(CCC(=O)O)C(=O)O)cc3)nc2c(=O)[nH]1` (stereo unspecified) here?
Answer: 99.5% (inactive)

Question: With `C[C@]12CC[C@@H]3c4ccc(O)cc4CC[C@H]3[C@@H]1CC[C@H]2O` as the compound, how does the viability read?
Answer: 93.3% (inactive)

Question: Which viability does the source give for `Cc1ccc2c(c1)C(=O)C1(O)CCN(c3ccccc3)C1=N2` (stereo unspecified) here?
Answer: 91.9% (inactive)

Question: For `COc1ccc(CCN2CCC(Nc3nc4ccccc4n3Cc3ccc(F)cc3)CC2)cc1`, which viability is on record?
Answer: 16.6% (active)

Question: Which viability does the source give for `Cc1c(C)c2c(c(C)c1O)CCC(C)(COc1ccc(CC3SC(=O)NC3=O)cc1)O2` (stereo unspecified) here?
Answer: 79.8% (inactive)

Question: Which viability does the source give for `COc1ccc2cc([C@H](C)C(=O)O)ccc2c1` here?
Answer: 85.6% (inactive)

Question: Which viability does the source give for `CC(=O)N1CCN(c2ccc(OC[C@H]3CO[C@](Cn4ccnc4)(c4ccc(Cl)cc4Cl)O3)cc2)CC1` here?
Answer: 70.7% (inactive)

Question: Which viability does the source give for `C=C(CCC12O[C@H](C(=O)O)[C@@](O)(C(=O)O)[C@](C(=O)O)(O1)[C@H](OC(=O)/C=C/[C@@H](C)C[C@@H](C)CC)[C@H]2O)[C@@H](OC(C)=O)[C@H](C)Cc1ccccc1` here?
Answer: 98.3% (inactive)

Question: For `COc1ccc(-c2cc(C(=O)O)no2)cc1`, which viability is on record?
Answer: 97.7% (inactive)

Question: With `O=c1c(O)c(-c2ccc(O)c(O)c2)oc2cc(O)cc(O)c12` as the compound, how does the viability read?
Answer: 72.4% (inactive)

Question: With `C=C1C(=O)[C@]23[C@H](O)[C@H]1CC[C@H]2[C@@]12COC3(O)[C@H](O)[C@@H]1C(C)(C)CC[C@@H]2O` as the compound, how does the viability read?
Answer: 76.4% (inactive)

Question: For `Nc1ccn([C@H]2CC[C@@H](CO)O2)c(=O)n1`, which viability is on record?
Answer: 93.9% (inactive)

Question: For `C[C@H]1c2cccc(O)c2C(O)=C2C(=O)[C@]3(O)C(O)=C(C(N)=O)C(=O)[C@@H](N(C)C)[C@@H]3[C@@H](O)[C@@H]21`, which viability is on record?
Answer: 90.5% (inactive)

Question: Which viability does the source give for `CCC[C@@H]1C[C@@H](C(=O)NC(C(C)Cl)[C@H]2O[C@H](SC)[C@H](O)[C@@H](O)[C@H]2O)N(C)C1` (stereo partly specified) here?
Answer: 100% (inactive)

Question: With `COc1cccc2c1C(=O)c1c(O)c3c(c(O)c1C2=O)C[C@@](O)(C(=O)CO)C[C@@H]3OC1C[C@@H](N)[C@H](O)[C@H](C)O1` (stereo partly specified) as the compound, how does the viability read?
Answer: 27.7% (inactive)

Question: With `Nc1c2c(nc3ccccc13)CCCC2` as the compound, how does the viability read?
Answer: 107% (inactive)

Question: For `CC1=C(/C=C/C(C)=C/C=C/C(C)=C/C=C/C=C(C)/C=C/C=C(C)/C=C/C(=O)[C@]2(C)C[C@@H](O)CC2(C)C)C(C)(C)C[C@H](O)C1`, which viability is on record?
Answer: 80.7% (inactive)

Question: Which viability does the source give for `CCCC[C@@H](C=O)NC(=O)[C@H](CC(C)C)NC(=O)[C@H](CC(C)C)NC(C)=O` here?
Answer: 15.1% (active)

Question: For `COc1ccc(CC(N)C(=O)N[C@H]2[C@@H](O)[C@H](n3cnc4c(N(C)C)ncnc43)O[C@@H]2CO)cc1` (stereo partly specified), which viability is on record?
Answer: 5.97% (active)

Question: With `O=C(c1ccc(OCCN2CCCCC2)cc1)c1c(-c2ccc(O)cc2)sc2cc(O)ccc12` as the compound, how does the viability read?
Answer: 61.1% (inactive)

Question: With `CC(C)=CCC/C(C)=C/COc1ccc2ccc(=O)oc2c1` as the compound, how does the viability read?
Answer: 91.9% (inactive)
